Bioassay records: PubChem, several laboratories
In the library only some 2.8% were active in any assay of this set; here they are far more common.
Platelet DG rel: platelet dense granule release activity | human platelet-rich plasma, SFLLRN dense granule ATP release, luminescence | inhibition, %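 (compounds screened at 7.5 µM in platelet-rich plasma)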 | 0.22% of 300,000 active;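 active means mean replicate score, as percent of positive control, at or above 50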
SENP8 block-1: blocks human SENP8 cleavage of Nedd8 substrate; 0.64% of 360,000 active; recombinant SENP8, Nedd8 substrate fluorescence; Q96LD8; inhibition, % at 20 µM; in the data active means inhibition mostly above about 40%, no sharp cut-off; inactive means mostly below about 27%
Target sequence (Q96LD8 whole entry, looked up): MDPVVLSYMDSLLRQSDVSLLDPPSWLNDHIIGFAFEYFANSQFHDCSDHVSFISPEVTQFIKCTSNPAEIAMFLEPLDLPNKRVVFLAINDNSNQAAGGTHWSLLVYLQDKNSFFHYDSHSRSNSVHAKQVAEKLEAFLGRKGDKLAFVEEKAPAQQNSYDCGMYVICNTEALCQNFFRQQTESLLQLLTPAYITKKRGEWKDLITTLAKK
SENP8 block-2: SENP8 protease inhibition | Q96LD8 | purified SENP8, Z-RLRGG-aminoluciferin cleavage, luminescence | inhibition, % at 10 µM | 1.2% of 330,000 active | AID 2540; in the data active means inhibition above about 50%
HSP90 refold inh: inhibitors of HSP90 luciferase refolding in rabbit reticulocyte lysate. luciferase refolding luminescence, 3 h. inhibition, % at 5.6 µM. 0.91% of 290,000 active. AID 1789;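 active means inhibition above the screen-wide mean plus 3 SD, computed separately per campaign, cut at about 16% in these data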;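 further: 0% = DMSO wells and 100% = 60 µM geldanamycin wells; inhibitors lower the luminescence because luciferase stays unfolded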
SENP7 inh: inhibitors of human SENP7 protease; recombinant SENP7, Z-RLRGG-aminoluciferin luminescence, 40 min; inhibition, % at 5 µM; 1.5% of 330,000 active; AID 434973;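 active means inhibition above about 50% at the single test dose, limit read from the data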;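 further: plate controls were DMSO with enzyme for no effect and no enzyme buffer wells for full effect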
SENP6 inh: inhibitors of human SENP6 protease; inhibition, % at 10 µM; Q9GZR1; 1.8% of 330,000 active; Recombinant SENP6 catalytic domain, aminoluciferin luminescence;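 active means inhibition above about 50% at the single tested dose, limit read from the data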;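 further: plate controls were DMSO wells with enzyme for no effect and DMSO wells lacking enzyme for full effect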
Target sequence (Q9GZR1 628-1112 limits assumed): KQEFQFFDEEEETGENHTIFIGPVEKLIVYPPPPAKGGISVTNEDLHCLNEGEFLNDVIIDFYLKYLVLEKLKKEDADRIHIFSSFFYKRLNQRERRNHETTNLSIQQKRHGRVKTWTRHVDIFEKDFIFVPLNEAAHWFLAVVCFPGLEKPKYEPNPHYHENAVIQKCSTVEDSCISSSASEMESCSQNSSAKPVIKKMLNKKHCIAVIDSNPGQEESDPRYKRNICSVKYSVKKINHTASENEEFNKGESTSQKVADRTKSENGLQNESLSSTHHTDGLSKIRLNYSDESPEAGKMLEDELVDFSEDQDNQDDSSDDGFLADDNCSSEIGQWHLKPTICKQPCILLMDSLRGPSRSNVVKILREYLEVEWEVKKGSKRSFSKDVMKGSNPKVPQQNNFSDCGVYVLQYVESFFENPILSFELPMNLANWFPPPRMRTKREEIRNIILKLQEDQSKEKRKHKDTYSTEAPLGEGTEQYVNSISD
SENP8 conf: confirmation of human SENP8 protease inhibitors; Recombinant SENP8, Z-RLRGG-aminoluciferin luminescence, 60 min; inhibition, % at 12.5 µM; shares compounds with SENP7 inh; 40% of 6,200 active;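 active means mean inhibition across replicates above about 50%, limit read from the data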
SENP6 confirm: confirmation of human SENP6 protease inhibitors. shares compounds with SENP7 inh. recombinant SENP6, Z-RLRGG-aminoluciferin luminescence. inhibition, % at 12.5 µM. 58% of 6,200 active
SENP7 confirm: human SENP7 inhibition, confirmed. inhibition, % at 12.5 µM. AID 488917. shares compounds with SENP7 inh. recombinant SENP7, Z-RLRGG-aminoluciferin luminescence, 40 min. 69% of 6,200 active
Casp3 select: selectivity test for SENP inhibitors: human caspase-3 inhibition; shares compounds with SENP7 inh; purified caspase-3, Z-DEVD-aminoluciferin luminescence, 60 min; inhibition, % at 12.5 µM; 60% of 6,200 active;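 active means mean inhibition above about 50%, limit read from the data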;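 further: plate controls were enzyme with DMSO for no effect and wells without caspase-3 for full effect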
SENP luc ctr: interferes with luciferase luminescence in SENP counter-screen | shares compounds with SENP7 inh | Pre-incubated SENP8/Z-RLRGG-aminoluciferin, luciferase luminescence interference | inhibition, % at 12.5 µM | 39% of 6,200 active | AID 488919;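 active means mean inhibition above about 50% when retested at one dose, limit read from the data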;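 further: plate controls were DMSO wells with completed reaction for no effect and substrate without enzyme for full effect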
The depositor's hits bear a star; · = not tested or not shown.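 How the source made its calls, unless noted: active means mean inhibition above about 50% in the one-dose retest (limit read from the data); inactive means the rest.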

SMILES | Platelet DG rel | SENP8 block-1 | SENP8 block-2 | HSP90 refold inh | SENP7 inh | SENP6 inh | SENP8 conf | SENP6 confirm | SENP7 confirm | Casp3 select | SENP luc ctr
CCOC(=O)c1csc(COc2ccccc2Cl)n1 | 0.1 | 28.7 | 5.1 | -3.9 | 7.6 | 7.9 | · | · | · | · | ·
COc1ccc(-c2cc3ccc(OCC(N)=O)cc3oc2=O)cc1OC | 0.6 | -323.0 | -21.0 | -4.8 | -22.6 | -12.2 | · | · | · | · | ·
Cc1ccc(-n2ncc3ccccc3c2=O)cc1Cl | -4.7 | -18.3 | 37.0 | -3.5 | 40.6 | 45.3 | · | · | · | · | ·
O=C(Nc1ccc(-c2nnc(-c3ccccc3)o2)cc1)C(F)(F)F | 22.2 | -196.2 | 65.9* | -1.0 | 91.0* | 76.3* | -6.7 | -3.3 | -5.2 | -4.0 | -15.9
Cc1ccc2nc(-c3cccnc3)oc2c1 | 4.9 | -215.7 | 22.5 | -3.0 | 48.5 | -25.3 | · | · | · | · | ·
O=C(Nc1cc([N+](=O)[O-])ccc1O)c1cccc(C(=O)Nc2cc([N+](=O)[O-])ccc2O)c1 | 0.0 | -14.6 | · | 1.7 | · | · | · | · | · | · | ·
Fc1ccc(F)c(C2=NNC(=Nc3ccccc3F)SC2)c1 | -0.7 | -85.4 | 4.0 | 3.8 | 11.8 | 35.1 | · | · | · | · | ·
CCc1cc2cc(C(=O)Nc3ccccc3F)sc2s1 | 9.8 | 8.4 | 33.6 | 0.7 | 92.1* | 50.0* | 16.2 | 58.1* | 97.8* | 80.3* | 5.4
COc1ccc(/C=N/Nc2snc(SC)c2C#N)cc1OC | 51.9* | -271.7 | 18.8 | -5.9 | 4.1 | 61.2* | 6.2 | 8.2 | 32.7 | 11.5 | 2.6
CCCCNc1c(N)n(CC(C)C)c(=O)[nH]c1=O | 1.8 | -73.0 | -2.9 | -0.7 | 11.6 | -22.5 | · | · | · | · | ·
CN1C(=O)CC(Nc2cccc3cccc(N)c23)C1=O (stereo not given) | -27.7 | 13.2 | 44.5 | 0.8 | 61.3* | -9.8 | 9.4 | 23.5 | 6.7 | -1.7 | -3.4
Cc1ccc(C)c(C(=O)CSc2nnnn2C(C)C)c1 | -7.5 | -3.2 | -7.9 | -0.3 | -2.8 | -19.7 | · | · | · | · | ·
O=C(Nc1ccc(-c2nc3ccccc3s2)c(OC(=O)c2ccccc2)c1)c1ccccc1 | -4.2 | 16.2 | 4.6 | -1.7 | 64.9* | 6.3 | 5.4 | 1.7 | -6.2 | -3.7 | -12.4
COc1cccc(/C=C/C(=O)Nc2cccc(C(C)=O)c2)c1OC | 6.8 | -62.3 | 12.4 | -4.3 | 28.8 | 33.2 | · | · | · | · | ·
CN(C(=O)c1ccccc1)c1nc2ccccc2s1 | 1.5 | 15.9 | 44.1 | 2.6 | 46.9 | 70.7* | 28.3 | 51.1* | 70.7* | 45.3 | 43.1
O/C(=C\c1nc2ccccc2nc1/C=C(\O)c1ccccc1)c1ccccc1 | 32.9 | -412.3 | 2.7 | 2.4 | 1.1 | 9.1 | · | · | · | · | ·
O=C(NCCc1ccc(Cl)cc1)c1cc2ccccn2n1 | -1.4 | 17.9 | -2.2 | -2.5 | -3.4 | -15.4 | · | · | · | · | ·
CCC(COC)Oc1cc(NCc2ccccc2)c2ncn(C(C)C)c2c1 (stereo not given) | · | 10.9 | 76.8* | · | 73.1* | 83.7* | 41.6 | 71.1* | 22.7 | 4.8 | -3.3
O=C1OCCC1Sc1nnc(-c2ccccc2)o1 (stereo not given) | -0.3 | 26.6 | -15.0 | 1.2 | -10.8 | 1.7 | · | · | · | · | ·
CCOC(=O)c1ccc(NC(=O)N2CCc3ccccc3C2)cc1 | 1.6 | -1.9 | 13.2 | 5.7 | 5.0 | 10.3 | · | · | · | · | ·
COc1ccc(C(=O)Nc2nnc(C(F)(F)F)s2)cc1 | 1.6 | -31.5 | 16.0 | -1.9 | 18.9 | 61.4* | 32.7 | 31.0 | 64.2* | 64.1* | 27.0
C(=N\Nc1ncnc2ccccc12)/c1ccccc1 | 10.6 | 10.2 | 39.1 | -0.6 | 66.2* | 47.3 | 61.6* | 58.8* | 85.3* | 69.1* | 68.1*
C[C@@H]1CN([C@H](C)CO)C(=O)CCCn2nncc2CO[C@H]1CN(C)Cc1ccc2c(c1)OCO2 | · | -12.5 | · | · | · | · | · | · | · | · | ·
COc1cccc(C(=O)/C=C2\Sc3ccccc3N2C)c1 | 8.2 | -400.6 | 59.8* | 0.5 | 49.9 | 10.0 | -6.5 | 73.3* | 92.6* | 73.3* | 19.3
Cc1ccc2cc(C(c3nnnn3CC3CCCO3)N3CCc4ccccc4C3)c(=O)[nH]c2c1 (stereo not given) | -0.5 | -49.7 | 74.0* | 6.6 | 86.3* | 6.8 | 6.9 | 10.0 | 0.3 | -2.8 | -2.8
SMILES | Platelet DG rel | SENP8 block-1 | SENP8 block-2 | HSP90 refold inh | SENP7 inh | SENP6 inh | SENP8 conf | SENP6 confirm | SENP7 confirm | Casp3 select | SENP luc ctr
Nc1cc(C(=O)N/N=C/c2cccc([N+](=O)[O-])c2)n[nH]c1=O | -5.1 | 7.0 | 7.6 | -3.7 | 1.6 | -9.6 | · | · | · | · | ·
Cc1ccc(-c2nc3cc(C)ccc3o2)cc1 | -3.6 | -34.0 | 89.1* | 13.0 | 90.4* | 90.4* | 58.1* | 77.1* | 93.8* | 78.5* | 32.7
Cc1ccccc1C(=O)Nc1ccc(O)cc1C(=O)O | 3.1 | 7.9 | 2.2 | -0.3 | 0.8 | -14.1 | · | · | · | · | ·
O=S(=O)(NCCN1CCOCC1)c1cc(Cl)c(Cl)cc1Cl | 2.8 | 3.4 | -3.6 | -1.0 | -6.7 | -10.5 | · | · | · | · | ·
CCOc1cccc(CNCCO)c1OCc1ccc(Cl)cc1Cl | -4.2 | 13.7 | -4.0 | 2.9 | 1.7 | -18.9 | · | · | · | · | ·
Cc1nn2cc(-c3ccccc3)nc2s1 | -27.3 | 9.3 | 76.4* | 7.0 | -2.9 | 72.2* | 76.7* | 81.0* | 96.8* | 91.3* | 71.0*
O=c1c2ccccc2sc2ccc(C#CC3(O)CCCCC3)cc12 | 33.0 | -260.1 | 95.9* | · | 97.0* | 98.3* | 97.1* | 98.9* | 102.5* | 96.7* | 44.1
COc1ccc(-n2c(N)c(C(=O)NCC3CCCO3)c3nc4ccccc4nc32)c(OC)c1 (stereo not given) | -8.6 | -290.2 | 43.6 | 3.0 | 38.5 | 68.2* | -8.6 | 5.2 | 6.8 | 0.6 | -5.5
CN(C)c1ccc(/C=N/NC(=O)CN2CCCCC2)cc1Br | 0.2 | 13.3 | -5.8 | -1.0 | -8.8 | -0.5 | · | · | · | · | ·
CC(=O)N1CCN(S(=O)(=O)c2cccc(C(=O)NNC(=O)Cn3nc(C)cc3C)c2)CC1 | · | 2.6 | 1.3 | · | 6.0 | 3.3 | · | · | · | · | ·
CC(C)(C)c1ccc(OCc2nc(-c3ccccn3)no2)c(Br)c1 | 8.3 | 17.9 | 17.6 | 3.5 | 42.7 | 58.7* | 45.2 | 57.3* | 74.4* | 33.0 | 21.4
COC(=O)[C@H]1C[C@H](OC(=O)Nc2cccs2)[C@@]2(O)CN(S(=O)(=O)c3ccc(C)cc3)CC2[C@H]1C(=O)OC (stereo not given in full) | · | -5.0 | · | · | · | · | · | · | · | · | ·
O=C(COC(=O)c1ccccc1)c1ccc(Br)cc1 | 19.8 | 7.7 | 83.2* | -1.1 | 2.1 | 86.3* | 6.3 | 63.7* | 87.0* | 62.9* | 38.0
O=C(/C=C/c1ccccc1Cl)Nc1ccccc1 | 31.6 | 22.2 | 96.1* | 12.7 | 98.5* | 97.4* | 7.6 | 99.2* | 102.7* | 94.4* | 95.1*
COc1ccc(CCNc2ccc(C(=O)O)cc2[N+](=O)[O-])cc1OC | 5.1 | 11.1 | 1.1 | -0.4 | 12.3 | 17.8 | · | · | · | · | ·
